Measured values: PubChem BioAssay AID1456 (Vanderbilt High Throughput Screening Facility, 2008)
Out of some 190,000 compounds screened, about 4,100 (2.2%) were called active. The sample as a whole holds a higher share of actives than the screen did. Unmarked numbers belong to inactive results.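 The calls were made as follows: active = thallium flux slope and its plate-corrected score both differing from the plate sample mean at a set confidence after two filtering rounds, in either direction; inactive = the rest.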

These molecules were tested against Solute carrier family 12 member 5 (Homo sapiens) (UniProt Q9H2X9) (assay: modulation of human KCC2 ion transport – cell-based, HEK293 KCC2, FluoZin-2 fluorescence, MLSMR, primary screen (AID 1456;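 also: slope of fluorescence scaled to starting intensity during 10 to 20 s after thallium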)). Details: KCC2 cells, thallium flux FluoZin-2 fluorescence; at 10 µM.
Sequence of Solute carrier family 12 member 5 (Homo sapiens) (Q9H2X9 whole entry, looked up): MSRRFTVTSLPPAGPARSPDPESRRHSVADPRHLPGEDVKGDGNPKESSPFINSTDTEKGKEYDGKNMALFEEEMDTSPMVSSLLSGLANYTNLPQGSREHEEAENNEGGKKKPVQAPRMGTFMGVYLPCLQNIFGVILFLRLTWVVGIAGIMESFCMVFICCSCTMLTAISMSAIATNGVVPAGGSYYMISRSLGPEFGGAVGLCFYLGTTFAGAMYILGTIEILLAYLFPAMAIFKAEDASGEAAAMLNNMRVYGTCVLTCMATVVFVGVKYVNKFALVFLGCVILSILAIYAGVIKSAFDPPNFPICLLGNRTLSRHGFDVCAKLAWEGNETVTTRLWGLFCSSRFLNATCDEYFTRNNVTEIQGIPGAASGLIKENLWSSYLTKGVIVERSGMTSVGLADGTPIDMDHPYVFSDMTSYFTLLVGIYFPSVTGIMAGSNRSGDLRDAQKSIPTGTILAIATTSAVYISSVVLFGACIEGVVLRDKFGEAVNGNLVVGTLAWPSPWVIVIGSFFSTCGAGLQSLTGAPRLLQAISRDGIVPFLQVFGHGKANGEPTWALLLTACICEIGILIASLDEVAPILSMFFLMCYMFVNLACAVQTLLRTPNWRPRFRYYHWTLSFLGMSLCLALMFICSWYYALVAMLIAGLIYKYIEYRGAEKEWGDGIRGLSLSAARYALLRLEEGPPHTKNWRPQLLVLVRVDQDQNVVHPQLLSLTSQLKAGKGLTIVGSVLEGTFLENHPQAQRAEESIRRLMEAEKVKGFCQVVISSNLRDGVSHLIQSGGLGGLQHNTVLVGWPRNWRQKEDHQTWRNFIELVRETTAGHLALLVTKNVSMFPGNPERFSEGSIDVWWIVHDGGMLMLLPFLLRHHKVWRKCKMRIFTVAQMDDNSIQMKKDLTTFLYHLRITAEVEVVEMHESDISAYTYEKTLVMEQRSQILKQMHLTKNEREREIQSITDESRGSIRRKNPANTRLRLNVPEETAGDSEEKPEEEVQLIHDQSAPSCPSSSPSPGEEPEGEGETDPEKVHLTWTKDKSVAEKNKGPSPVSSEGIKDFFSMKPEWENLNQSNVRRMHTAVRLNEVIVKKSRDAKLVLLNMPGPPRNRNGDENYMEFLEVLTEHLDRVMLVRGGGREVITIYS

SMILES | B-score of Tl+ flux slope (higher = more flux/activation; lower = inhibition)
O=S(=O)(c1cccc(S(=O)(=O)N2CCC(n3nnc4ccccc43)CC2)c1)N1CCCCC1 | -6.25 (active)
Cc1cccc(C(=O)NC(=S)N2CCN(c3ccc([N+](=O)[O-])cc3)CC2)c1 | 1.26
O=C(Cc1ccccc1)Nc1c(Cl)ccc2nsnc12 | 0.0149
CCNC(=S)Nc1ccc(OC(F)(F)F)cc1 | -0.759
CCOc1ccc(NC(=S)N2CCCCCC2)cc1 | -0.294
COc1ccc2nc(NC(=O)NC3CCCCC3)sc2c1 | -1.35
Cc1ccc(N=Nc2c(C)[nH]n(-c3ccccc3)c2=O)cc1 | 3.14
COC(=O)c1ccc(S(=O)(=O)N(CCO)Cc2ccccc2)n1C | 0.0796
CN(Cc1nc(-c2cnccn2)no1)Cc1n[nH]c2c1CCCCC2 | -2.53
O=C(CCCOc1ccc(Cl)cc1Cl)NNC(=O)C1CCC1 | -0.669
COC(=O)[C@H](CC(C)C)NC(=O)N1CCCCC1C (some centres undefined) | -0.124
Cn1cc(CCC(=O)NCc2ccc3c(c2)OCO3)c2ccccc21 | -1.1
Cc1ccc(OCC(=O)NNC(=S)NCc2ccccc2)cc1 | 9.51 (active)
O=C(CCc1ccccc1)Nc1ncc([N+](=O)[O-])s1 | -3
COc1ccc([N+](=O)[O-])cc1NC(=O)COC(=O)/C=C/c1ccco1 | -3.66 (active)
CNC(=O)c1csc(Cc2c(Cl)sc3ccc(Cl)cc23)n1 | -0.799
O=C1CC(Cc2ccc(Cl)cc2)C(=O)N1c1cc(Cl)ccn1 (centres undefined) | -1.2
O=C(Nc1nnc(C2COc3ccccc3O2)o1)c1ccc(F)cc1 (centres undefined) | 15 (active)
CCn1c(SCC(=O)N/N=C/c2ccccc2OCC(=O)O)nnc1-c1ccc(C(C)(C)C)cc1 | -0.932
O=C(CCc1ccccc1)NCc1cccnc1 | 0.123
CCN1CCN(C(=O)CCN2C(=O)c3ccccc3C2=O)CC1 | 0.322
COc1ccccc1-n1cnc2cc(C(=O)NCC3CCCO3)ccc21 (centres undefined) | 0.84

SMILES | B-score of Tl+ flux slope (higher = more flux/activation; lower = inhibition)
Cc1cc(NC(=O)CN2CCCC(C)C2)n(-c2nc3ccccc3s2)n1 (centres undefined) | 0.312
COc1cccc(NC(=O)C(Sc2nnnn2C)c2ccccc2)c1 (centres undefined) | -0.113
O=C(Oc1c(-c2ccco2)oc2ccccc2c1=O)c1cccnc1 | 40.4 (active)
Cc1ccc(C)c(NC(=O)CCC(=O)NNC(=O)c2cccs2)c1 | -1.3
Cc1cccc(C)c1NC1=NC(=S)N(c2ccc(N(C)C)cc2)C1(C)C | 4.28 (active)
C=CCn1c(=S)[nH]c2nc3c(cc2c1=O)COC(C)(C)C3 | 3.61 (active)
O=C(Nc1nc2ccc([N+](=O)[O-])cc2s1)c1ccncc1 | 0.253
CCOC(=O)c1nnn2c1nc(N1CCN(c3ccccc3)CC1)c1ccccc12 | -2.78
COc1cc(C(F)(F)F)c(C(=O)N(C)c2ccc(Cl)cc2)cn1 | 0.047
Cc1ccc(/C=C/C(=O)O)cc1S(=O)(=O)N1CCC(Cc2ccccc2)CC1 | -2.01
CSc1nc(-c2ccco2)nn1C(=O)c1ccccc1Cl | -1.08
O=C1CCCC(O)=C1N=Nc1ccc(S(=O)(=O)N2CCOCC2)cc1 | -0.62
CN(C)S(=O)(=O)c1cccc(NC(=S)N/N=C/C(=O)c2ccccc2)c1 | 6.68 (active)
CCn1c(=O)cc(O)c2ccccc21 | 0.265
Cc1cc(C(=O)N/N=C/c2ccc(N3CCOCC3)cc2)c(C)o1 | -0.588
CCOc1ccc(-c2n[nH]c(=S)n2/N=C/c2cc3c(cc2[N+](=O)[O-])OCO3)cc1 | 0.939
Cc1ccc(CN2CCN(Cc3ccc4ncccc4c3)CC2CCO)cc1 (centres undefined) | -0.182
O=C(COC(=O)c1cc([N+](=O)[O-])ccc1NCc1ccccc1)NC1CCCCC1 | -3.78 (active)
CS(=O)(=O)c1sc(C(=O)NC(=S)Nc2ccc(OC(F)(F)F)cc2)c2c1C=CCC2 | 6.79 (active)
Cc1ccc(Cn2c(SCC(=O)N/N=C/c3ccccc3OCC(=O)O)nc3ccccc32)cc1 | 1.95
C=CCC(Nc1ccccc1)c1cccc(OC)c1OC (centres undefined) | -1.46
N#Cc1ccccc1Sc1ccccc1C(=O)OCC(=O)NC1CCCCC1 | -0.81

SMILES | B-score of Tl+ flux slope (higher = more flux/activation; lower = inhibition)
S=c1[nH]nc(-c2ccccc2)n1/N=C/c1c[nH]c2ccccc12 | 0.491
CN1CCN(c2ccc(S(=O)(=O)N3CCOCC3)cc2NC(=O)CCc2ccccc2)CC1 | 0.193
C/C(CC(C)C)=N\Oc1nc(C)cc(C)n1 | -1.12
O=C(NCc1ccco1)C1CCCN(S(=O)(=O)c2ccccc2)C1 (centres undefined) | -0.4
CC(Nc1nc(N2CCOCC2)nc2ccccc12)c1ccccc1 (centres undefined) | -0.0767
CC1CN(/C=C/C(=O)C(F)(F)F)CC(C)O1 (centres undefined) | 1.01
NC(=O)C1(C(N)=O)OC1c1ccc(Cl)cc1Cl (centres undefined) | 0.213
O=C(Cn1nnc(-c2ccccc2)n1)NCc1ccc2c(c1)OCO2 | -1.86
Cc1cc(C)cc(C(=O)NCC(=O)OCC(=O)N2CCCCC2)c1 | 1.11
COCCCn1c(-c2cccs2)nc2nc3ccccc3nc21 | 0.0602
Fc1ccc(Nc2nnns2)cc1 | -0.138
COc1ccc(NC(=O)C2=C(C)NC(=O)NC2c2ccccc2[N+](=O)[O-])cc1 (centres undefined) | -1.15
Cc1coc2cc3oc(=O)c(CCC(=O)O)c(C)c3cc12 | -0.564
Cc1cccc(NS(=O)(=O)c2ccc(C)c(C(N)=O)c2)c1 | 4.67 (active)
N#Cc1ccc(C(=O)Nc2nc(-c3cccs3)c(C(=O)C(F)(F)F)s2)cc1 | -2.57 (active)
O=C(CCn1nnc2ccccc2c1=O)N[C@@H](Cc1c[nH]c2ccccc12)C(=O)O | 0.807
CC(/C=C/c1ccco1)=N/NC(=O)C1COc2ccccc2O1 (centres undefined) | 0.221
COC(=O)c1sc(NC(=S)NC(=O)c2ccc(C)cc2)nc1C | 33.9 (active)
CCOC(=O)c1cc(C#N)c(N2CCCCC2)nc1-c1ccccc1 | 0.496
Nc1nnnn1/N=C/c1cc([N+](=O)[O-])ccc1O | -0.19
